# Several values for one entry are separate records, joined by “and”; a condition that tells them apart may be missing. Equal values may be shown once. Records with an inconclusive call do not appear. Entries that show only a call come without a potency. Unmarked numbers belong to inactive results. Activity calls are given as the source filed them. Unless noted, calls follow the shape of the dose curve; as a rule, active = well fitted curve in the direction sought with a large enough effect; inconclusive = small, poorly fitted or top-dose-only effect, or another doubt; inactive = no such curve, though single readings can be large; an effect the other way counts as inactive or inconclusive.
# Assays:
# [1] = molecular target: Cellular tumor antigen p53 (Homo sapiens) (UniProt P04637); experiment: Primary qHTS for small molecule compounds that upregulate eGFP-tagged delta133p53alpha (in N-terminal) cells. (AID 2060322); conditions: NCI-H358 eGFP-delta133p53alpha fluorescence, 24 h; activation: active compounds read high; also: series mostly up to about 56 µM; nearly all actives have a fitted effect of over 75% in size
# How it was run: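 NCI-H358 cells pre-induced 24 h with 10 ng/ml doxycycline to express N-terminal eGFP-delta133p53alpha, then dosed 24 h at 37C without doxycycline; fixed, Hoechst-stained, GFP intensity by laser scanning cytometry, normalized to DMSO (0%) and 57.5 uM 5-azacytidine (100%).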
# [2] = molecular target: Cellular tumor antigen p53 (Homo sapiens) (UniProt P04637); experiment: Primary qHTS for small molecule compounds that upregulate eGFP-tagged delta133p53alpha (in C-terminal) cells. (AID 2060324)
# How it was run: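 C-terminal eGFP-tagged delta133p53alpha NCI-H358 line; dox-induced (100 ng/ml, 24 h) then plated without dox; compounds pinned in titration, 24 h 37 °C/5% CO2; PFA fix, Hoechst nuclei; GFP by LSC.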
# [3] = molecular target: Aldehyde dehydrogenase, mitochondrial (Homo sapiens) (UniProt P05091); experiment: qHTS for Inhibitors of the Aldehyde Dehydrogenase Family (ALDH2) Validation screens (AID 2061302; active = well fitted inhibition curve with a large enough effect; title and protocol of this record describe different tests)
# [4] = qHTS for Inhibitors of the Aldehyde Dehydrogenase Family (ALDH1A2, ALDH1A3, ALDH2, ALDH3A1) (AID 2061307); also: nearly all actives have a fitted effect of over 50% in size
# [5] = molecular target: Retinaldehyde dehydrogenase 3 (Homo sapiens) (UniProt P47895); experiment: qHTS for Inhibitors of the Aldehyde Dehydrogenase Family (ALDH1A3) Confirmatory screens (AID 2061311); also: potency is read from the fitted curve at half-maximal effect; nearly all actives have a fitted effect of over 60% in size
# [6] = molecular target: Retinal dehydrogenase 2 (Homo sapiens) (UniProt O94788); experiment: qHTS for Inhibitors of the Aldehyde Dehydrogenase Family (ALDH1A2) Confirmation screens (AID 2061314); also: nearly all actives have a fitted effect of over 65% in size; also: potency is read from the fitted curve at half-maximal effect
# [7] = molecular target: Retinaldehyde dehydrogenase 3 (Homo sapiens) (UniProt P47895); experiment: qHTS for Inhibitors of the Aldehyde Dehydrogenase Family (ALDH1A3) Validation screen (AID 2061312); also: nearly all actives have a fitted effect of over 45% in size
# [8] = molecular target: Aldehyde dehydrogenase, mitochondrial (Homo sapiens) (UniProt P05091); experiment: qHTS for Inhibitors of the Aldehyde Dehydrogenase Family (ALDH2) Primary screen (AID 2061308); also: nearly all actives have a fitted effect of over 55% in size
# [9] = molecular target: Retinaldehyde dehydrogenase 3 (Homo sapiens) (UniProt P47895); experiment: qHTS for Inhibitors of the Aldehyde Dehydrogenase Family (ALDH1A3) Primary screen (AID 2061315)
# [10] = BET inhibitor-based combinations targeting novel dependencies in MECOM-rearranged (r) AML: SET-2 cell line (AID 2202231); conditions: SET-2 AML cells viability, CellTiter-Glo luminescence, 48 h; viability: active compounds read low, series mostly up to about 46 µM; also: nearly all actives have a fitted effect of over 35% in size
# How it was run: (§1)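 Each compound was tested at eleven concentrations on cells seeded at 500/well. After two days' incubation, ATP-based luminescence reported viability; responses relative to DMSO and blank wells yielded AUC and cell-line-centred Z-AUC.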
# [11] = BET inhibitor-based combinations targeting novel dependencies in MECOM-rearranged (r) AML: OCI-AML3 cell line (AID 2202232); conditions: Potency: OCI-AML3 viability; also: series mostly up to about 46 µM; nearly all actives have a fitted effect of over 35% in size
# How it was run: as §1
# [12] = BET inhibitor-based combinations targeting novel dependencies in MECOM-rearranged (r) AML: HNT-34 cell line (AID 2202234); also: nearly all actives have a fitted effect of over 35% in size
# How it was run: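 First, 500 cells per well were seeded; next, drugs were pinned as 11-point doses; then plates sat 48 hr in the incubator; finally CellTiter-Glo was added and luminescence read, with AUC and Z-AUC computed.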
# Cellular tumor antigen p53 (Homo sapiens), sequence (P04637 whole entry, looked up): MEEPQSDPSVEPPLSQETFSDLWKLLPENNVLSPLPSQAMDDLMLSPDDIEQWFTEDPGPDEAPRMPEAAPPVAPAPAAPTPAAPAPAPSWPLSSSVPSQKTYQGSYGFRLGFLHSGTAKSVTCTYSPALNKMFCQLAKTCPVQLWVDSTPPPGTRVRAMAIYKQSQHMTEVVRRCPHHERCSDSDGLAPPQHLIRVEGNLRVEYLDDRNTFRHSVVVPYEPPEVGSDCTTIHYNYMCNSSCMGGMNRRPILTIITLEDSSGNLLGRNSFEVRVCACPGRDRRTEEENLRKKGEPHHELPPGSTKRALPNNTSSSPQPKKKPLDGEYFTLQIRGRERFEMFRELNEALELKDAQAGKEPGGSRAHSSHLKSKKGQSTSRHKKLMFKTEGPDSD
structure (smiles),measurement,setting,value
N=C(N)c1ccc(CS(=O)(=O)F)cc1,activation,[1],3.92%
same,Potency,[2],inactive
same,Potency,[3],inactive
NC1CCc2cc(O)c(O)cc2C1 (configuration not stated),activation,[1],-13%
same,Potency,[2],inactive
same,Potency,[3],inactive
same,Potency,[4],inactive
same,Potency,[5],11.3 µM (active)
same,Potency,[6],inactive
Clc1cnc(Oc2ccc(Oc3ncc(Cl)cc3Cl)cc2)c(Cl)c1,activation,[1],-22.6%
same,Potency,[2],inactive
same,Potency,[3],inactive
same,Potency,[7],inactive
C#CCN[C@H](C)Cc1ccccc1,activation,[1],4.01%
same,Potency,[2],inactive
same,Potency,[3],inactive
C[N+]1(C)CCOC(O)(c2ccc(-c3ccc(C4(O)C[N+](C)(C)CCO4)cc3)cc2)C1 (configuration not stated),activation,[1],14.5%
same,Potency,[2],inactive
same,Potency,[3],inactive
same,Potency,[4],inactive
same,Potency,[6],12.7 µM (active)
O=C(N[C@H]1CN2CCC1CC2)c1ccc(Cl)cc1,activation,[1],0.903% and 6.33% and -27.4%
same,Potency,[2],inactive
same,Potency,[3],inactive
same,Potency,[8],inactive
same,Potency,[7],inactive
same,Potency,[9],inactive
same,viability,[10],112%
same,Potency,[11],inactive
same,Potency,[12],inactive
CC(C)(O)[C@@H]1C2OC(=O)[C@@H]1[C@]1(O)C[C@H]3O[C@]34C(=O)O[C@H]2[C@]14C (tested in a mixture with another compound),activation,[1],10.1%
same,Potency,[2],inactive
same,Potency,[3],inactive
same,Potency,[7],inactive
CC(C)(C)NCC(O)c1ccccc1Cl (configuration not stated),activation,[1],26.8% and -4.18%
same,Potency,[2],inactive
same,Potency,[3],inactive
same,Potency,[7],inactive
CC(N)c1cccc(Cl)c1Cl (configuration not stated),activation,[1],-35.4%
same,Potency,[2],inactive
same,Potency,[3],inactive
same,Potency,[7],inactive
NCC(O)c1ccc(O)cc1 (configuration not stated),activation,[1],-4.18% and -26.8%
same,Potency,[2],inactive
same,Potency,[3],inactive
same,Potency,[7],inactive
c1ccc(C2CC2)c(OCC2=NCCN2)c1,activation,[1],9.21% and -4.03%
same,Potency,[2],inactive
same,Potency,[3],inactive
same,Potency,[7],inactive
NCCCP(=O)(O)O,activation,[1],-25.8%
same,Potency,[2],inactive
same,Potency,[3],inactive
same,Potency,[7],inactive
CC(N)Cc1c[nH]c2ccc(O)cc12 (configuration not stated),activation,[1],-0.781%
same,Potency,[2],inactive
same,Potency,[3],inactive
same,Potency,[7],inactive
NCC(CP(=O)(O)O)c1ccc(Cl)cc1 (configuration not stated),activation,[1],-1.72%
same,Potency,[2],inactive
same,Potency,[3],inactive
same,Potency,[7],inactive
CN1C2CCC1CC(OC(c1ccccc1)c1ccccc1N)C2 (configuration not stated),activation,[1],-67.5%
same,Potency,[2],inactive
same,Potency,[3],inactive
same,Potency,[7],inactive
COc1cc(C(O)CN)ccc1O (configuration not stated),activation,[1],-24.3%
same,Potency,[2],inactive
same,Potency,[3],inactive
same,Potency,[7],inactive
COc1ccc(C(CN(C)C)C2(O)CCCCC2)cc1 (configuration not stated),activation,[1],-16.7% and -7.09% and -5.45%
same,Potency,[2],inactive
same,Potency,[3],inactive
same,Potency,[7],inactive
CP(=O)(O)C1=CCNCC1,activation,[1],-37.6%
same,Potency,[2],inactive
same,Potency,[3],inactive
same,Potency,[7],inactive
NC(=NCCC[C@H](N)C(=O)O)N[N+](=O)[O-],activation,[1],-32.4%
same,Potency,[2],inactive
same,Potency,[3],inactive
same,Potency,[7],inactive
CCCC[N+]1(C)C2CC(OC(=O)[C@H](CO)c3ccccc3)CC1C1OC12 (some centres not stated),activation,[1],-8.28%
same,Potency,[2],inactive
same,Potency,[3],inactive
same,Potency,[7],inactive
CC(CCc1ccccc1)NC(C)C(O)c1ccc(O)cc1 (configuration not stated),activation,[1],-7.34% and 8.98%
same,Potency,[2],inactive
same,Potency,[3],inactive
same,Potency,[7],inactive
COc1ccc2c(c1)C13CCCCC1C(C2)N(C)CC3 (configuration not stated),activation,[1],-0.635%
same,Potency,[2],inactive
same,Potency,[3],inactive
same,Potency,[7],inactive
C[C@H](N)Cc1cccc(C(F)(F)F)c1,activation,[1],-17%
same,Potency,[2],inactive
same,Potency,[3],inactive
same,Potency,[7],inactive
NCCc1c[nH]c2ccccc12,activation,[1],-5.39%
same,Potency,[2],inactive
same,Potency,[3],inactive
same,Potency,[7],inactive
N[C@@]1(C(=O)O)CC[C@@H](C(=O)O)C1,activation,[1],21.8%
same,Potency,[2],inactive
same,Potency,[3],inactive
same,Potency,[7],inactive
CCCCCN(C)CCC(O)(P(=O)(O)O)P(=O)(O)O,activation,[1],3.78% and 4.27%
same,Potency,[2],inactive
same,Potency,[3],inactive
same,Potency,[7],inactive
O=C1C=CC(=O)C=C1,activation,[1],48.4%
same,Potency,[2],inactive
same,Potency,[3],inactive
same,Potency,[7],inactive
C[C@]12N[C@H](Cc3ccccc31)c1ccccc12,activation,[1],-0.686%
same,Potency,[2],inactive
same,Potency,[3],inactive
same,Potency,[7],inactive
COc1ccc2[nH]cc(CCN)c2c1,activation,[1],-19.1%
same,Potency,[2],inactive
same,Potency,[3],inactive
same,Potency,[7],inactive
C[C@H](N)CN1CCc2ccc(Br)cc21,activation,[1],5.22%
same,Potency,[2],inactive
same,Potency,[3],inactive
same,Potency,[7],inactive
NC(CCP(=O)(O)O)C(=O)O (configuration not stated),activation,[1],-26.8%
same,Potency,[2],inactive
same,Potency,[3],inactive
same,Potency,[7],inactive
Oc1ccc2c3c1O[C@H]1c4oc5ccccc5c4C[C@@]4(O)C(C2)N(CC2CC2)CCC314 (some centres not stated),activation,[1],-83.6%
same,Potency,[2],inactive
same,Potency,[3],inactive
same,Potency,[7],inactive
CCCN(CCC)C1CCc2cccc(O)c2C1 (configuration not stated),activation,[1],29.8%
same,Potency,[2],inactive
same,Potency,[3],inactive
same,Potency,[7],inactive
CC(=O)OCC1=C(C(=O)O)N2C(=O)[C@@H](NC(=O)CCC[C@@H](N)C(=O)O)[C@H]2SC1,activation,[1],20.4%
same,Potency,[2],inactive
same,Potency,[3],inactive
same,Potency,[7],inactive
